DT40 TDP1 no CPT = qHTS for Inhibitors of human tyrosyl-DNA phosphodiesterase 1 (TDP1): qHTS in cells in absence of CPT. DT40 Tdp1-/- hTDP1 cells, no CPT, ATP luminescence, 48 h. Potency, µM (series often up to 46.2 µM), without a hit: at the highest dose activity change, negative = growth inhibition, hits mostly inhibitors. actives 15% (n = 420,000). AID 686978, 2013; also: potency is read from the fitted curve at half-maximal effect; nearly all actives have a fitted effect of over 55% in size
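A cellular qHTS used chicken DT40 cells lacking endogenous Tdp1 but carrying stably transfected human TDP1. Compounds were applied without camptothecin, and cell growth kinetics were judged by ATP-dependent luminescence after ≥48 hr.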
Six1-Eya2 inh = qHTS Assay for Inhibitors of the Six1/Eya2 Interaction; AlphaScreen GST-Six1/His-Eya2 binding, biochemical; stronger effect = lower value; activity change, % (concentration not given with the values); Homeobox protein SIX1 (Homo sapiens) + Protein phosphatase EYA2 (Homo sapiens), …; actives 0.56% (n = 360,000); in the data active = activity change below about -65%; inconclusive = mostly about -30% to -63%
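GST-Six1 + His-Eya2 (5X stock: 250/500 nM); Tris pH 8.0, 300 mM NaCl, 0.05% BSA, 0.02% Tween 20; GSH donor/Ni acceptor beads; 1 h 37 °C dark; AlphaScreen readout.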
TDP1 block = qHTS Assay for Inhibitors of Tyrosyl-DNA Phosphodiesterase (TDP1); Tyrosyl-DNA phosphodiesterase 1 (Homo sapiens), Q9NUW8; recombinant TDP1, AlphaScreen DNA substrate cleavage; Potency, µM (highest dose often 130 µM), for the others: at the highest dose activity change, negative = inhibition, actives largely listed as inhibitors; actives 0.28% (n = 350,000); AID 485290, 2010; also: potency is read from the fitted curve at half-maximal effect; nearly all actives have a fitted effect of over 40% in size
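AlphaScreen read-out: signal falls as enzyme removes the 3' tyrosine-FITC from a 5'-biotinylated DNA oligo (15 nM, 5 min, RT). Enzyme was E. coli-made recombinant Tdp1 at 1 nM, exposed to compound for 15 min beforehand; beads 10 ug/ml, 10 min.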
IL1B secr inh = qHTS for Inhibitors of Inflammasome Signaling: IL-1-beta AlphaLISA Primary Screen. THP-1 LPS/ATP IL-1B secretion, AlphaLISA, 16 h; stronger effect = lower value. activity change, % at 57.5 µM. actives 4.7% (n = 360,000); in the data active = activity change below about -50%; inconclusive = mostly about -30% to -49%
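THP-1 cells pretreated 1 hr with compounds (up to 57.5 uM final), then stimulated with LPS (250 ng/mL final) plus ATP (1.25 mM final); secreted IL-1B measured by AlphaLISA after 16 hr, decreased signal indicating inhibition.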
TDP1 cell CPT = qHTS for Inhibitors of human tyrosyl-DNA phosphodiesterase 1 (TDP1): qHTS in cells in presence of CPT | chicken DT40 Tdp1-/-;hTDP1 cells + 20 nM CPT, ATP luminescence, 48 h | Potency, µM (series often up to 46.2 µM), without a hit: at the top dose activity change, negative = growth inhibition, actives largely listed as inhibitors | actives 12% (n = 420,000); also: potency is read from the fitted curve at half-maximal effect; nearly all actives have a fitted effect of over 55% in size
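Cell growth measured by CellTiter-Glo luminescence after a minimum 48 h, 37 C compound exposure with 20 nM CPT in Tdp1-knockout DT40 cells stably expressing hTDP1, seeded 400/well; qHTS titration format.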
CtBP-E1A blk = qHTS Assay for Inhibitors of the CtBP/E1A Interaction; CtBP / adenovirus E1A interaction (AlphaScreen); activity change, % (concentration not given with the values); AlphaScreen GST-E1A/His-CtBP binding, 1536-well; stronger effect = lower value; actives 0.49% (n = 340,000); in the data active = activity change below about -65%; inconclusive = mostly about -30% to -63%
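GST-E1A and His-tagged CtBP (125 nM each as 5X stock) were preincubated with pin-transferred compound for 2 h at 37 °C in the dark, then glutathione donor and nickel acceptor beads were added for 1 h before AlphaScreen reading.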
* hit, by the source's call; [ ] = remark or other dose. Most compounds without a hit are left out; they make up all but 18% or so of the library. Unless noted, calls follow the shape of the dose curve; as a rule, active = well fitted curve in the direction sought with a large enough effect; inconclusive = small, poorly fitted or top-dose-only effect, or another doubt; inactive = no such curve, though single readings can be large; an effect the other way counts as inactive or inconclusive. % is scaled to controls: 0 for no effect and ±100 for the full control effect.

Screening CCCC(C(=O)NCC1CCCO1)N(Cc1ccccc1)C(=O)CNS(=O)(=O)c1ccccc1 (stereo not drawn) returned DT40 TDP1 no CPT -4%, Six1-Eya2 inh -6, TDP1 block -5%, IL1B secr inh -12, TDP1 cell CPT inconclusive and CtBP-E1A blk 6.
`COc1ccc2c(c1)CC[C@@H]1[C@@H]2CC[C@]2(C)[C@@H](C(C)=O)C[C@@H]12` gave DT40 TDP1 no CPT inconclusive, Six1-Eya2 inh 3, TDP1 block -11%, IL1B secr inh 13 and TDP1 cell CPT inconclusive.
For COc1ccc(NC(=O)Cn2c(SCc3cccc(Cl)c3)nc3ccncc32)c(OC)c1OC the results were DT40 TDP1 no CPT inconclusive, TDP1 block 8% and TDP1 cell CPT 21µM*.
COc1ccc(C(=O)NCCCNC(=O)c2cc3ccccc3[nH]2)cc1OC was read as DT40 TDP1 no CPT inconclusive, Six1-Eya2 inh -15, IL1B secr inh 47 and TDP1 cell CPT -12%.
Screening Cc1c(Br)c([N+](=O)[O-])nn1C(C)C(=O)N1CCCc2ccccc21 (stereo not drawn) returned DT40 TDP1 no CPT 16µM*, Six1-Eya2 inh -1, TDP1 block 4%, IL1B secr inh 10, TDP1 cell CPT inconclusive and CtBP-E1A blk -3.
COc1ccc(N2C(=O)CCC(C(=O)NCCN3CCOCC3)C2c2ccc(OC)c(OC)c2)cc1 (stereo not drawn) was read as DT40 TDP1 no CPT -18%, Six1-Eya2 inh 13, TDP1 block -7%, IL1B secr inh -9, TDP1 cell CPT -2% and CtBP-E1A blk -4.
For COc1ccc(NC(=S)Nc2ccc(S(=O)(=O)N3CCCCC3)cc2)cc1 the results were DT40 TDP1 no CPT inconclusive, Six1-Eya2 inh 2, IL1B secr inh -21, TDP1 cell CPT inconclusive and CtBP-E1A blk 2.
Screening COC(=O)C1=C(C#N)NC(C)=C(C(=O)OC(C)C)C1c1cccc([N+](=O)[O-])c1 (stereo not drawn) returned DT40 TDP1 no CPT 19µM* and TDP1 cell CPT 30µM*.
For Cc1c(C)c2ccc(O)c(CN3CCCC3)c2oc1=O the results were DT40 TDP1 no CPT 8%, Six1-Eya2 inh 2, IL1B secr inh -2, TDP1 cell CPT 9% and CtBP-E1A blk 3.
Screening O=C(Nc1ccc(Br)c(Cl)c1)c1ccc(C(=O)Nc2ccc(Br)c(Cl)c2)cc1 returned DT40 TDP1 no CPT -6% and TDP1 cell CPT -1%.
CC1=C(C(=O)N2CCCCCC2)CC(CC(=O)NCCCCc2ccccc2)C(=O)N1CCC1=CCCCC1 (stereo not drawn) was read as DT40 TDP1 no CPT 18µM*, Six1-Eya2 inh -10, IL1B secr inh -67*, TDP1 cell CPT 23µM* and CtBP-E1A blk 1.
For COc1cccc(NC(=O)CN(C)C(=O)c2ccc(N3CCCCC3)c([N+](=O)[O-])c2)c1 the results were DT40 TDP1 no CPT inconclusive, Six1-Eya2 inh -21, TDP1 block 7%, IL1B secr inh 22, TDP1 cell CPT inconclusive and CtBP-E1A blk -11.
COc1cccc(-c2nn(C)c3sc(C(=O)N4CCN(c5cccc(C(F)(F)F)c5)CC4)cc23)c1 was read as DT40 TDP1 no CPT 26µM*, TDP1 block -2% and TDP1 cell CPT 16µM*.
For COc1ccc(-n2ncc3c(=O)n(CC(=O)N4CCCc5ccccc54)cnc32)cc1 the results were DT40 TDP1 no CPT 23µM*, Six1-Eya2 inh 5, TDP1 block 3%, IL1B secr inh -7, TDP1 cell CPT inconclusive and CtBP-E1A blk 5.
`O=C(CNC(=O)c1ccc(=O)[nH]c1)Nc1ccc(F)c(F)c1` gave DT40 TDP1 no CPT inconclusive, Six1-Eya2 inh 8, TDP1 block 8%, IL1B secr inh 7, TDP1 cell CPT -5% and CtBP-E1A blk 11.
`CC(C)CNS(=O)(=O)c1cc(C(=O)OCC(=O)c2ccc3c(c2)OCCO3)c(Cl)cc1Cl` gave DT40 TDP1 no CPT inconclusive, Six1-Eya2 inh 3, TDP1 block 6%, IL1B secr inh -240*, TDP1 cell CPT -21% and CtBP-E1A blk 2.

Bioassay records as filed in PubChem BioAssay.
